Only some compounds are listed: those with a hit (about 1.1% of all), similar ones and a draw of the others.
PrPC surface inh – inhibitors of human cell surface prion protein PrPC, primary screen, cell-based, TR-FRET; Major prion protein (Homo sapiens), P04156; TR-FRET read-out; inhibition, % at 13.8 µM; 0.43% of 370,000 active; AID 720596, 2013; in the data active = inhibition above about 24%
BJeLR viability – MLPCN primary cell-based screen for lethality selective to Ras in HRASV12 cells | BJeLR (HRASV12) viability, CellTiter-Glo ATP luminescence, 48 h | inhibition, % (concentration not given with the values) | 0.17% of 300,000 active | AID 1554, 2009; in the data active = inhibition above about 50%
MazF activator – activators of E. coli MazEF toxin-antitoxin RNase, primary screen, biochemical, fluorescence, uHTS | FAM/BHQ RNA-DNA oligo cleavage fluorescence, 5 h | activation, % at 20 µM | 0.32% of 350,000 active; in the data active = activation above about 50%
Target sequence (P0AE70 whole entry, looked up): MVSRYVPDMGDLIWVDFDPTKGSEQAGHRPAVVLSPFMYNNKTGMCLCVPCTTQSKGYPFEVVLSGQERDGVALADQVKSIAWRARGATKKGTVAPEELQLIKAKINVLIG
PrP UTR inh – inhibition of PrP 5' UTR reporter expression; cell-based PrP 5' UTR mRNA reporter, plate reader; inhibition, % (concentration not given with the values); 0.35% of 340,000 active; AID 488862, 2010; in the data active = inhibition above about 52%
Large screens that a line does not name were inactive.

CCOc1ccc(NC(=O)CNC(=O)c2nn(-c3ccc(OC)cc3)c(=O)c3ccccc23)cc1	MazF activator 73.2
CCCN(CCC)c1nc(N)c(C#N)c(CC#N)c1C#N	MazF activator 134 (no result: PrPC surface inh)
Cc1ccc(S(=O)(=O)N(C)CC(=O)O/N=C(\N)c2ccccn2)cc1	MazF activator 61
COC(=O)C1CN(Cc2ccc(F)cc2)CCS(=O)(=O)N1Cc1ccccc1 (stereo not drawn)	none (no result: BJeLR viability, MazF activator, PrP UTR inh)
O=C1C(SCCO)=C(SCCO)C(=O)c2ccccc21	PrPC surface inh 64.9 (no result: BJeLR viability)
C/C(=N\NC(=O)c1c[nH]c2ccccc12)c1ccccn1	none
O=C(NCc1cccnc1)c1sc2ccccc2c1Cl	none
O=c1oc2ccc3ccccc3c2cc1-c1nc2ccccc2o1	MazF activator 329
COc1ccc(-c2ccc(-c3noc(-c4ccccc4OC)n3)c(OC)n2)cc1	MazF activator 61
CCN1/C(=C\c2ccc3cc(C)ccc3[n+]2CC)Sc2cc(C)c(C)cc21	MazF activator 82.2
CCOc1ccc(Cn2c3ccc(OC)cc3c3nc4ccccc4nc32)cc1OC	none
COc1ccc(OC)c(Nc2nc(N)nc(CCl)n2)c1	BJeLR viability 121
CC1=NNC(=O)/C1=C\c1cn(-c2ccccc2)nc1-c1cccs1	BJeLR viability 55.7
COc1ccc(CCN2CC(C(=O)NCCc3cccc(F)c3)CCC2=O)cc1 (stereo not drawn)	none
CCCCCCNC(=O)C(C#N)c1nc2ccccc2nc1N1CCOCC1 (stereo not drawn)	MazF activator 577.4
COc1cc2c(cc1OC)C(C1C(=O)CC(C)(C)CC1=O)N(C(=O)CCl)CC2 (stereo not drawn)	none
COc1ccc2nc(NC(=O)c3cc(C)oc3C)sc2c1	none
O=c1oc2ccccc2cc1-c1nc2ccccc2o1	none (no result: BJeLR viability)
CSc1ccc(S(=O)(=O)NCC(=O)OCCOc2ccccc2)cc1[N+](=O)[O-]	MazF activator 78
CCN(CC)c1ccc(C=C2C(=O)OC3(CCCCC3)OC2=O)cc1	none
COC(=O)[C@]12C[C@H](CC(=O)NCCc3ccccc3OC)C(=O)N(Cc3ccccc3)C1=C[C@H](COCc1ccccc1)O[C@@H]2C	none (no result: BJeLR viability, MazF activator, PrP UTR inh)
COC(=O)c1cc2c(=O)c3ccccc3oc2nc1C	none
Clc1ccc(/C=C/c2nc3ccccc3[nH]2)cc1	MazF activator 67
COc1ccc(-n2c(-c3ccc(Cl)cc3)c[n+]3c2CCc2ccccc2-3)cc1	none
CCc1cc2cccc(C)c2nc1SCC(=O)Nc1cc(C)on1	none
C=CCn1c(-c2ccc(S(=O)(=O)N3CCOCC3)cc2)csc1=Nc1ccccc1	none
CC(=O)Nc1cccc(C(=O)/C=C/c2ccc(/C=C/C(=O)c3cccc(NC(C)=O)c3)cc2)c1	BJeLR viability 81 (no result: MazF activator, PrP UTR inh)
C[C@H]1C2CC(OC(=O)NCc3ccc(Cl)cc3)C(C2)[C@H]2CCCCN21 (stereo partly drawn)	none (no result: BJeLR viability, MazF activator, PrP UTR inh)
Cc1cccc(Nc2nc(N)nc(CCl)n2)c1	BJeLR viability 94
Cc1ccc(Cl)cc1-n1c(SCC(=O)NCCC2=CCCCC2)nc2n[nH]c(C)c2c1=N	none
C=CCN1C(=O)[C@@H](CC(=O)N2CCSCC2)[C@]2(C(=O)OCC)CCCCC/C=C/12	none (no result: BJeLR viability, MazF activator, PrP UTR inh)
O=C(COC(=O)c1ccc2c(c1)OCCO2)Nc1cc(Cl)ccc1Cl	MazF activator 52.8
CC(C)n1nnnc1C1(C)CN(S(C)(=O)=O)CC(=O)N1Cc1cccc(C(F)(F)F)c1 (stereo not drawn)	none (no result: BJeLR viability, MazF activator, PrP UTR inh)
COCC(=O)N1C[C@H]2CON(C)[C@H]2C[C@H]1c1cccc(-c2cc(Cl)cc(Cl)c2)c1	none (no result: BJeLR viability, MazF activator, PrP UTR inh)
COc1ccc(C)cc1NS(=O)(=O)c1ccc(NC(=O)CN(c2cc([N+](=O)[O-])ccc2C)S(C)(=O)=O)cc1	BJeLR viability 109.3
O=c1cc(CSc2nnc(COc3ccc(Cl)cc3)o2)c2ccccc2[nH]1	MazF activator 50.8
COc1cc2c(cc1OC)C(c1cc(Br)ccc1F)N(C(=O)CCl)CC2 (stereo not drawn)	BJeLR viability 58
O=C(N/N=C/c1cccc(O)c1)c1ccc(NC(=O)C2CCCCC2)cc1	none
CN1C/C(=C\c2ccc(N3CCOCC3)cc2)C(=O)/C(=C/c2ccc(N3CCOCC3)cc2)C1	MazF activator 56.6
CCN(CC(=O)Nc1ccc(C(=O)OC)cc1)C1CCCCC1	MazF activator 157
Cc1ccc(NC(=O)c2cccc(S(=O)(=O)N3CCc4ccccc4C3)c2)nc1	none
Cc1ccccc1C(=O)N(C)[C@H]1C[C@H]2c3[nH]c4c(-c5ccc6c(c5)OCO6)cccc4c3CCN2C(=O)[C@H]1[C@H](C)O	none (no result: BJeLR viability, MazF activator, PrP UTR inh)
N#C/C(=C(/O)c1ccc([N+](=O)[O-])o1)c1nc2ccccc2[nH]1	MazF activator 141
COC(=O)[C@]12C[C@H](CC(=O)N3CCSCC3)C(=O)N(CCc3ccc(OC)c(OC)c3)C1=C[C@H](COCc1ccccc1)O[C@@H]2C	none (no result: BJeLR viability, MazF activator, PrP UTR inh)
Nc1ncnc2c1ncn2[C@@H]1O[C@H](C(=O)N[C@@H](CCc2ccccc2)C(=O)O)[C@@H](O)[C@H]1O	none (no result: BJeLR viability, MazF activator, PrP UTR inh)
C/C(=N\Nc1ncc(Cl)cc1Cl)c1ccccn1	BJeLR viability 67, PrP UTR inh 78 (no result: PrPC surface inh)
CC(=O)c1cc(NC(=O)c2cccc(C(F)(F)F)c2)c(=O)oc1/C=C/N(C)C	MazF activator 180.0
COC(=O)c1ccccc1NC(=O)Cn1cnc2c(cnn2-c2ccccc2)c1=O	MazF activator 63.3 (no result: PrPC surface inh)
Nc1ccc(C(=O)N/N=C/c2ccc(N3CCOCC3)s2)cc1	none (no result: BJeLR viability)
Cc1cc(C)n(-c2nc3ccccc3nc2Nc2ccc3[nH]c(=O)[nH]c3c2)n1	MazF activator 234
O=C(COc1ccc([N+](=O)[O-])cc1)Nc1ccc(C(=O)NCc2cccnc2)cc1	BJeLR viability 62.9
CCOc1ccc(CC(=O)Nc2ccc(NC(=O)c3ccco3)cc2)cc1OCC	BJeLR viability 81.6
CCc1cc2ccc(C)c(C)c2nc1SCC(=O)NNC(=O)c1ccco1	none
O=C(NCCN1CCCC1)c1ccc(Cn2c(=S)[nH]c3cc4c(cc3c2=O)OCO4)cc1	none
CCOc1ccc(Nc2nc(N)nc(CCl)n2)cc1	BJeLR viability 99
Cc1nc(SCC(=O)Nc2ccc3c(c2)OCCO3)c2oc3ccccc3c2n1	MazF activator 54
Cc1ccccc1OCc1nnc(SCc2cc(=O)[nH]c3ccccc23)o1	MazF activator 64.6
CCOC(=O)Cn1c(-c2ccccc2)nc2ccccc2c1=O	none
CCOC(=O)CC[C@H]1CC[C@]2(CCCN(S(=O)(=O)c3ccccc3)C2)O1	none (no result: BJeLR viability, MazF activator, PrP UTR inh)
Cc1occc1C(=O)N/N=C/c1ccc2c(c1)OCO2	BJeLR viability 64
O=C(Cn1c(-c2cncs2)nc2ccccc21)N1CCCCC1	none (no result: BJeLR viability, MazF activator, PrP UTR inh)
CC1(C)OC(=O)C2=C(CC(CCc3ccccc3)OC2c2ccc(Cl)c(Cl)c2)O1 (stereo not drawn)	none (no result: BJeLR viability, MazF activator, PrP UTR inh)
COc1ccc(S(=O)(=O)Nc2ccc3c(c2)C(=O)N([C@H](C)CO)C[C@H](C)[C@H](CN(C)C(=O)Nc2ccc(F)cc2)OCCCC[C@@H](C)O3)cc1	none (no result: BJeLR viability, MazF activator, PrP UTR inh)
COC(=O)[C@]12C[C@H](CC(=O)NCc3cccc4ccccc34)C(=O)N(CCC3=CCCCC3)C1=C[C@H](C(C)(C)C)O[C@@H]2C	none (no result: BJeLR viability, MazF activator, PrP UTR inh)
Fc1ccc(Nc2cccc3nccnc23)cc1	none
CCCCN1C2=C(C(=O)CCC2)C(c2ccc(Cl)c(Cl)c2)C2=C1c1ccccc1C2=O (stereo not drawn)	MazF activator 60
Cc1ccnc2c1ccc1c(C)ccnc12	PrP UTR inh 55 (no result: PrPC surface inh, BJeLR viability)
N#C/C(=C\c1ccc([N+](=O)[O-])o1)c1nc2ccccc2[nH]1	none (no result: PrP UTR inh)
O=C(c1ccco1)N1CCN(C(=O)C2CCCc3c2[nH]c2ccc(Cl)cc32)CC1 (stereo not drawn)	none
COc1ccc(N=c2oc3cc(O)ccc3cc2C(=O)NCC2CCCO2)c(OC)c1 (stereo not drawn)	MazF activator 85
